Measurements as given in PubChem BioAssay AID1159580 (chemical genetic matrix, 2015).
The whole screen tested about 5,500 compounds, of which about 2,000 (36%) were called active. Inconclusive results (about 18%) are left out. Rule as the data show it: active = normalized growth mostly below about 0.91 (no sharp cut-off); inconclusive = no clear call, values can overlap the other calls; inactive = mostly above about 0.92. Some of the results follow.

Experiment: chemical genetic growth profiling, strain panel (AID 1159580);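 also: tested at 20 µM; growth read once vehicle control cultures reached saturation at 30 °C; 1 = growth at the plate median or of vehicle wells; lower values mean less growth of the strain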
Conditions: growth OD
[1] = S. cerevisiae deletion strains, locus YJR075W, strain HOC1, stronger effect = lower value
[2] = S. cerevisiae deletion strains, locus YMR307W, strain GAS1, stronger effect = lower value
[3] = S. cerevisiae deletion strains, locus YNL128W, strain TEP1, stronger effect = lower value
[4] = S. cerevisiae deletion strains, locus YNL322C, strain KRE1, stronger effect = lower value
[5] = S. cerevisiae deletion strains, locus YPL055C, strain LGE1, stronger effect = lower value
[6] = S. cerevisiae deletion strains, locus YPL241C, strain CIN2, stronger effect = lower value
[7] = S. cerevisiae deletion strains, locus YDL101C, strain DUN1, stronger effect = lower value
[8] = S. cerevisiae deletion strains, locus YHR030C, strain SLT2, stronger effect = lower value

Measured: normalized growth

CCCn1c(=O)c2[nH]c(-c3ccc(OCC(=O)NCCN)cc3)nc2n(CCC)c1=O
inactive: S. cerevisiae deletion strains, locus YAL040C, strain CLN3, stronger effect = lower value 1.05 | S. cerevisiae deletion strains, locus YCL061C, strain MRC1 (second series), stronger effect = lower value 0.984 | S. cerevisiae deletion strains, locus YDR363W, strain ESC2, stronger effect = lower value 0.983 | S. cerevisiae deletion strains, locus YER002W, strain NOP16, stronger effect = lower value 0.986 | [1] 0.99 | [2] 1.01 | [3] 0.973 | S. cerevisiae deletion strains, locus YNL175C, strain NOP13, stronger effect = lower value 0.98 | S. cerevisiae deletion strains, locus YNL197C, strain WHI3, stronger effect = lower value 0.977 | S. cerevisiae deletion strains, locus YNL224C, strain SQS1, stronger effect = lower value 0.999 | [4] 0.95 | S. cerevisiae deletion strains, locus YOR083W, strain WHI5 (second series), stronger effect = lower value 0.984 | [5] 0.973 | [6] 0.985

CSc1cccc(N2C(=O)CC(c3c(Cl)cccc3Cl)CC2=O)c1
inactive: S. cerevisiae deletion strains, locus YAR019C, strain CDC15, stronger effect = lower value 0.99 | S. cerevisiae deletion strains, locus YBL105C, strain PKC1, stronger effect = lower value 0.98 | S. cerevisiae deletion strains, locus YBR135W, strain CKS1, stronger effect = lower value 0.987 | S. cerevisiae deletion strains, locus YBR136W, strain MEC1, stronger effect = lower value 0.989 | S. cerevisiae deletion strains, locus YBR160W, strain CDC28, stronger effect = lower value 0.989 | S. cerevisiae deletion strains, locus YDL017W, strain CDC7, stronger effect = lower value 0.99 | S. cerevisiae deletion strains, locus YDL028C, strain MPS1, stronger effect = lower value 0.997 | [7] 0.987 | S. cerevisiae deletion strains, locus YDL108W, strain KIN28, stronger effect = lower value 0.988 | S. cerevisiae deletion strains, locus YDL132W, strain cdc53, stronger effect = lower value 0.982 | S. cerevisiae deletion strains, locus YDL214C, strain PRR2, stronger effect = lower value 0.997 | S. cerevisiae deletion strains, locus YDR052C, strain DBF4, stronger effect = lower value 0.988 | S. cerevisiae deletion strains, locus YDR054C, strain cdc34, stronger effect = lower value 0.983 | S. cerevisiae deletion strains, locus YDR226W, strain ADK1, stronger effect = lower value 0.983 | S. cerevisiae deletion strains, locus YDR477W, strain SNF1, stronger effect = lower value 0.992 | S. cerevisiae deletion strains, locus YER123W, strain YCK3, stronger effect = lower value 0.975 | S. cerevisiae deletion strains, locus YER133W, strain GLC7, stronger effect = lower value 0.993 | S. cerevisiae deletion strains, locus YFL009W, strain cdc4, stronger effect = lower value 0.966 | S. cerevisiae deletion strains, locus YFL029C, strain CAK1, stronger effect = lower value 0.986 | S. cerevisiae deletion strains, locus YFR003C, strain YPI1, stronger effect = lower value 0.983 | S. cerevisiae deletion strains, locus YFR019W, strain FAB1, stronger effect = lower value 0.971 | S. cerevisiae deletion strains, locus YFR028C, strain CDC14, stronger effect = lower value 0.986 | S. cerevisiae deletion strains, locus YGR040W, strain KSS1, stronger effect = lower value 0.987 | S. cerevisiae deletion strains, locus YGR052W, strain FMP48, stronger effect = lower value 1.02 | S. cerevisiae deletion strains, locus YGR092W, strain DBF2, stronger effect = lower value 0.985 | [8] 0.894 | S. cerevisiae deletion strains, locus YHR079C, strain IRE1, stronger effect = lower value 0.904 | S. cerevisiae deletion strains, locus YHR082C, strain KSP1, stronger effect = lower value 0.948 | S. cerevisiae deletion strains, locus YHR205W, strain SCH9, stronger effect = lower value 0.916 | S. cerevisiae deletion strains, locus YIL147C, strain SLN1, stronger effect = lower value 0.996 | S. cerevisiae deletion strains, locus YJL095W, strain BCK1, stronger effect = lower value 0.956 | S. cerevisiae deletion strains, locus YJL128C, strain PBS2, stronger effect = lower value 0.955 | S. cerevisiae deletion strains, locus YJL157C, strain FAR1, stronger effect = lower value 0.985 | S. cerevisiae deletion strains, locus YJR016C, strain ILV3, stronger effect = lower value 0.987 | S. cerevisiae deletion strains, locus YJR066W, strain TOR1, stronger effect = lower value 0.908 | S. cerevisiae deletion strains, locus YKL048C, strain ELM1, stronger effect = lower value 0.995 | S. cerevisiae deletion strains, locus YKL067W, strain YNK1, stronger effect = lower value 0.992 | S. cerevisiae deletion strains, locus YKL101W, strain HSL1, stronger effect = lower value 0.993 | S. cerevisiae deletion strains, locus YKL193C, strain SDS22, stronger effect = lower value 0.985 | S. cerevisiae deletion strains, locus YKL203C, strain TOR2, stronger effect = lower value 1.04 | S. cerevisiae deletion strains, locus YLR113W, strain HOG1, stronger effect = lower value 0.889 | S. cerevisiae deletion strains, locus YLR133W, strain CKI1, stronger effect = lower value 1 | S. cerevisiae deletion strains, locus YLR403W, strain SFP1, stronger effect = lower value 0.946 | S. cerevisiae deletion strains, locus YML070W, strain DAK1, stronger effect = lower value 0.995 | S. cerevisiae deletion strains, locus YMR001C, strain CDC5, stronger effect = lower value 0.992 | S. cerevisiae deletion strains, locus YMR205C, strain PFK2 (second series), stronger effect = lower value 0.997 | S. cerevisiae deletion strains, locus YMR277W, strain FCP1, stronger effect = lower value 0.983 | S. cerevisiae deletion strains, locus YNL006W, strain LST8, stronger effect = lower value 0.996 | S. cerevisiae deletion strains, locus YNL020C, strain ARK1, stronger effect = lower value 0.993 | S. cerevisiae deletion strains, locus YNL161W, strain CBK1, stronger effect = lower value 0.981 | S. cerevisiae deletion strains, locus YNL183C, strain NPR1, stronger effect = lower value 0.947 | S. cerevisiae deletion strains, locus YNL207W, strain RIO2, stronger effect = lower value 0.993 | S. cerevisiae deletion strains, locus YNL222W, strain SSU72, stronger effect = lower value 0.981 | S. cerevisiae deletion strains, locus YNL307C, strain MCK1 (second series), stronger effect = lower value 0.988 | S. cerevisiae deletion strains, locus YOL078W, strain AVO1, stronger effect = lower value 0.993 | S. cerevisiae deletion strains, locus YOL136C, strain PFK27, stronger effect = lower value 0.976 | S. cerevisiae deletion strains, locus YOR061W, strain CKA2, stronger effect = lower value 0.994 | S. cerevisiae deletion strains, locus YOR119C, strain RIO1, stronger effect = lower value 1 | S. cerevisiae deletion strains, locus YOR231W, strain MKK1, stronger effect = lower value 0.918 | S. cerevisiae deletion strains, locus YOR329C, strain SCD5, stronger effect = lower value 0.985 | S. cerevisiae deletion strains, locus YPL031C, strain PHO85, stronger effect = lower value 0.989 | S. cerevisiae deletion strains, locus YPL153C, strain RAD53, stronger effect = lower value 0.97 | S. cerevisiae deletion strains, locus YPL204W, strain HRR25, stronger effect = lower value 0.981 | S. cerevisiae deletion strains, locus YPL209C, strain IPL1, stronger effect = lower value 0.989 | S. cerevisiae deletion strains, locus YPL256C, strain CLN2, stronger effect = lower value 0.924 | S. cerevisiae deletion strains, locus YPR025C, strain CCL1, stronger effect = lower value 0.986 | S. cerevisiae deletion strains, locus YPR106W, strain ISR1, stronger effect = lower value 0.979 | S. cerevisiae deletion strains, locus YPR111W, strain DBF20, stronger effect = lower value 0.977 | S. cerevisiae deletion strains, strain NNK1, stronger effect = lower value 0.983 | S. cerevisiae deletion strains, strain TSCII, stronger effect = lower value 0.982
active: S. cerevisiae deletion strains, locus YJR066W, strain TOR1 (second series), stronger effect = lower value 0.566

O=C(CC(Nc1ccccc1)c1ccccc1)C1CC1 (stereo not given)
inactive: S. cerevisiae deletion strains, locus YAL013W, strain DEP1, stronger effect = lower value 1 | S. cerevisiae deletion strains, locus YBR229C, strain ROT2, stronger effect = lower value 0.99 | S. cerevisiae deletion strains, locus YCL061C, strain MRC1, stronger effect = lower value 0.974 | [7] 0.988 | S. cerevisiae deletion strains, locus YDL134C, strain PPH21, stronger effect = lower value 0.982 | S. cerevisiae deletion strains, locus YDR150W, strain NUM1, stronger effect = lower value 0.982 | S. cerevisiae deletion strains, locus YEL061C, strain CIN8, stronger effect = lower value 0.992 | S. cerevisiae deletion strains, locus YGR078C, strain PAC10, stronger effect = lower value 1.03 | [8] 0.968 | S. cerevisiae deletion strains, locus YHR087W, strain rtc3, stronger effect = lower value 1.04 | S. cerevisiae deletion strains, locus YJL187C, strain SWE1, stronger effect = lower value 1 | S. cerevisiae deletion strains, locus YJR043C, strain POL32, stronger effect = lower value 0.996 | [1] 0.969 | S. cerevisiae deletion strains, locus YLR039C, strain RIC1, stronger effect = lower value 0.869 | S. cerevisiae deletion strains, locus YLR058C, strain SHM2 (second series), stronger effect = lower value 0.998 | S. cerevisiae deletion strains, locus YLR085C, strain ARP6, stronger effect = lower value 0.992 | S. cerevisiae deletion strains, locus YLR262C, strain YPT6, stronger effect = lower value 0.938 | S. cerevisiae deletion strains, locus YML094W, strain GIM5, stronger effect = lower value 1.01 | S. cerevisiae deletion strains, locus YMR219W, strain ESC1, stronger effect = lower value 0.994 | S. cerevisiae deletion strains, locus YMR263W, strain SAP30, stronger effect = lower value 1.01 | [2] 1.19 | [3] 0.989 | S. cerevisiae deletion strains, locus YNL153C, strain GIM3, stronger effect = lower value 1.01 | S. cerevisiae deletion strains, locus YNL298W, strain CLA4 (second series), stronger effect = lower value 0.985 | [4] 0.982 | S. cerevisiae deletion strains, locus YNR030W, strain Alg12, stronger effect = lower value 1 | [5] 1.02 | [6] 0.981 | S. cerevisiae deletion strains, locus YPR135W, strain CTF4, stronger effect = lower value 0.915 | S. cerevisiae strains, strain wild type, stronger effect = lower value 0.979
